Where “and” joins values, the source holds several entries; their conditions need not be identical. Identical values can stand only once. The panel holds about 83,000 compounds, 20% with a hit somewhere; the sample as a whole holds those more often.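 A percent growth of 40 corresponds to 60% growth inhibition; 0 means no net growth; -100 means all cells died. Active threshold: below 10.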 Calls of active or inactive are those of the source.

The assay deals with MDA-MB-468 breast. The experiment in a line: NCI-60 one-dose screen, 48 h (100 = growth as untreated, 0 = no growth, -100 = all killed). The settings on record: 10 µM unless noted.
Turning to `O=C(Nc1ccccc1)P(=O)(O)c1ccccc1`, the growth is 94.3% (inactive).

Turning to `CC1=C(C(=O)OC(C)C)C(c2ccc3c(c2)OCO3)NC(=S)N1` (stereo not given), the growth was 115% (inactive).

For `Cc1ccc(CC(=O)O)c(C)c1`, the growth was 112% (inactive).

On to `Cc1[nH]c(C(=O)Nc2ccc(C(=O)NCCN)cc2OC(C)C)c(Cl)c1Cl`, for which the growth was -43.6% (active).

As to `COc1cc(/C=C2\CN(C)C/C(=C\c3cc(CN4CCCCC4)c(O)c(OC)c3)C2=O)cc(CN2CCCCC2)c1O`, the growth is 13% (inactive).

With `N=C(N)c1ccc(-c2cc(Cl)cc(Cl)c2)cn1`, the growth was 78.7% (inactive).

Turning to `c1ccc2cc(C[n+]3ccn(CCCCCCCCCCCCn4cc[n+](Cc5ccc6ccccc6c5)c4)c3)ccc2c1`, the growth was -81.7% (active).

As for `CC1=CC(=NC(=O)CBr)C=C/C1=N\S(=O)(=O)c1ccccc1`, the growth is 66% (inactive).

For `CNC(=O)Cc1nc(-c2cccc(NS(=O)(=O)c3c(F)cccc3F)c2F)c(-c2ccnc(Nc3ccccc3)n2)s1`, the growth is 104% (inactive).

`C#CCOc1ccc(C(Nc2ccc(Cl)cc2)c2nnnn2C2CCCCC2)cc1` (stereo not given): the growth was 87.1% (inactive).

For `COc1cnc2c(c1)C(=O)c1c-2n(CCCNC(C)C)c(=O)c2cc([N+](=O)[O-])ccc12`, the growth was -55.8% (active).

On to `CC1(C)CC[C@]2(C(=O)N3CCNCC3)CC[C@]3(C)C(=CC[C@@H]4[C@@]5(C)CCC(=O)C(C)(C)[C@@H]5CC[C@]43C)[C@@H]2C1`, for which the growth is 105% (inactive).

With `CCCCCOC(=O)c1cccc(NC(=O)CN(CC)CC)c1`, the growth was 106% (inactive).

As to `O=S(=O)(NCCNc1nccc(-c2c(-c3cccc(O)c3)nc3occn23)n1)c1ccc(C(F)(F)F)cc1`, the growth is 89% (inactive).

As to `O=C(O)CNC1=C(Cl)C(=O)c2ccccc2C1=O`, the growth is 109% (inactive).

In the case of `O=[N+]([O-])c1ccc(Cl)c(S(=O)(=O)O)c1`, the growth is 112% (inactive).

Turning to `COC(=O)c1c2c(c(C)[n+]([O-])c1C)C(=O)C(NCc1cccc(Cl)c1)=CC2=O`, the growth was -26.3% (active).

Turning to `O=C1NC(=O)C(c2ccccc2)(c2ccccc2)N1Cc1cn(-c2c3ccccc3nc3ccccc23)nn1`, the growth is 38.2% (inactive).

Turning to `Cc1cc(Nc2nc(SCc3ccc(C(=O)Nc4ccc(F)cc4N)cc3)nn3cccc23)n[nH]1`, the growth is 47.7% (inactive).

`O=C(Nc1cccc(-n2ccc3c(NC(=O)c4ccccc4)nccc32)c1)Nc1cc(C(F)(F)F)cc(C(F)(F)F)c1`: the growth is 7.42% (active).

As for `COc1cc2oc(-c3cccc(NC(=O)[C@@H](N)C(C)C)c3)cc(=O)c2c(OC)c1OC`, the growth is 99.5% (inactive).

In the case of `O=C(CNCCO)Nc1ccc2ncnc(Nc3ccc(OCc4cccc(F)c4)c(Cl)c3)c2c1`, the growth is -17.8% (active).

In the case of `CCC(C#N)(CC)c1ccccc1`, the growth was 105% (inactive).

Take `CC(C)N1C(=O)/C(=c2\sc3n(c2=O)C2C(NN=3)N(C)C(=O)N2C)c2ccccc21` (stereo not given): the growth is 37.3% (inactive).

Consider `CC(C)(C)c1cc(/C=N\NC(=O)/C=C/C=C/c2ccc3c(c2)OCO3)c(O)c(C(C)(C)C)c1`, for which the growth was 70.7% (inactive).

For `Nc1nc(C(=O)N/N=C/c2ccc(N3CCOCC3)cc2)nn1-c1ccc(S(N)(=O)=O)cc1`, the growth was 105% (inactive).

Consider `NS(=O)(=O)c1ccc(CCN2C(=O)c3cc(Cl)c(Cl)cc3C2=O)cc1`, for which the growth was 119% (inactive).

`COc1cc(/C(C)=C(\c2ccc(Cl)cc2)c2ccc(OCCN(C)C)cc2)ccc1F`: the growth is 45.6% (inactive).

As to `COc1ccc(C2CC(c3ccc(Nc4ccnc5cc(Cl)ccc45)cc3)=NN2C(C)=O)cc1` (stereo not given), the growth was 65.3% (inactive).

`COc1cc(C2NC(=O)c3ccccc3N2)ccc1OCCCCCOc1c(OC)cc(C2=NOC(c3cc(OC)c(OC)c(OC)c3)C2)cc1OC` (stereo not given): the growth is 9.53% (active).

Turning to `CCOC(=O)c1cc2c(n1Cc1ccccc1OC)-c1oncc1CCC2`, the growth was 7.1% (active).

For the molecule `O=C(CSc1nc2ccccc2c(=O)n1-c1ccccc1)Nc1ccc(-c2nc3ccc([N+](=O)[O-])cc3[nH]2)cc1`, the growth is 81.5% (inactive).

As for `O=c1oc2c(C(F)(F)F)cccc2cc1-c1csc(Nc2ccc(OCCF)cc2)n1`, the growth was 5.55% (active).

Consider `CC1OC(Oc2c(-c3ccc(O)c(O)c3)oc3cc(O)cc(O)c3c2=O)C(O)C(O)C1O` (stereo not given), for which the growth was 102% (inactive).

As for `COc1cc(-c2csc(NC(=O)Nc3ccc(Cl)c(C(F)(F)F)c3)n2)cc(OC)c1OC`, the growth is -12.7% (active).

For the molecule `Cc1ccc(/C=C2\CN(C(=O)C(Cl)Cl)C/C(=C\c3ccc(C)cc3)C2=O)cc1`, the growth is -65.9% (active).

As to `FC(F)(F)c1ccc(-c2cnc(-c3nn[nH]n3)nc2NC2CCCCCC2)cc1`, the growth is 68.5% [50 µM] (inactive).

`Nc1nc(=S)c2ncn(C3OC(CO)C(O)C3O)c2[nH]1` (stereo not given): the growth was 114% (inactive) and -12.1% (active).

With `COc1ccc(C(O)c2cc3c(N)c(C(=O)Nc4cccc(Cl)c4C)sc3nc2C)cc1` (stereo not given), the growth is 8.74% (active).

As to `C=C(C)[C@@H]1CC[C@]2(C(=O)NCCCCCCN(CCCN)CCCN)CC[C@]3(C)[C@H](CC[C@@H]4[C@@]5(C)CC[C@H](OCCCN)C(C)(C)[C@@H]5CC[C@]43C)[C@@H]12`, the growth is 21.2% [100 µM] (inactive).
